The list is not random: actives were taken first. Their share in the collection is about 1.1%.
BAP1 block = inhibitors of human BAP1 deubiquitinase | recombinant BAP1, Ub-AMC hydrolysis fluorescence kinetic; stronger effect = lower value | calls only at 20 µM | hit rate 0.48% among 72,000 | AID 436;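 active means activity remaining at or below 50% of control, provided the compound also passes the data quality filters; inactive means the rest, including low values that fail the filters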;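 further: 100% = DMSO wells rate and 0% = substrate alone blank rate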
CatG inh = blocks human cathepsin G enzyme activity. P08311. purified enzyme, AMC-tetrapeptide fluorescence, pooled mixtures. inhibition, % at 5 µM (by protocol). hit rate 0.2% among 62,000. AID 581;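 active means inhibition above 20% in each of the two mixture wells holding the compound; inactive means inhibition of 20% or less in either well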;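 further: 0% = enzyme control without mixture and 100% = blank lacking enzyme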
Target sequence (P08311 21-244 limits assumed): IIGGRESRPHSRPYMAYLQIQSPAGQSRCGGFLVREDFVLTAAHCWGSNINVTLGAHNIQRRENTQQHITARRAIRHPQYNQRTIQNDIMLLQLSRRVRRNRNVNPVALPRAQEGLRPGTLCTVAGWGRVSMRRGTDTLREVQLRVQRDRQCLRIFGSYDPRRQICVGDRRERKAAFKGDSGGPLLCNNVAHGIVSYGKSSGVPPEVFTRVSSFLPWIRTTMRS
HePTP inhibitor = blocks human HePTP tyrosine phosphatase | hit rate 0.64% among 110,000 | P35236 | inhibition, % at 20 µM | recombinant HePTP phosphatase activity, OD absorbance; in the data active means inhibition above about 50%; inconclusive means no clear call, values can overlap the other calls;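 further: plate controls were vehicle for no effect and reference inhibitor for full effect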
Target sequence (P35236 whole entry, looked up): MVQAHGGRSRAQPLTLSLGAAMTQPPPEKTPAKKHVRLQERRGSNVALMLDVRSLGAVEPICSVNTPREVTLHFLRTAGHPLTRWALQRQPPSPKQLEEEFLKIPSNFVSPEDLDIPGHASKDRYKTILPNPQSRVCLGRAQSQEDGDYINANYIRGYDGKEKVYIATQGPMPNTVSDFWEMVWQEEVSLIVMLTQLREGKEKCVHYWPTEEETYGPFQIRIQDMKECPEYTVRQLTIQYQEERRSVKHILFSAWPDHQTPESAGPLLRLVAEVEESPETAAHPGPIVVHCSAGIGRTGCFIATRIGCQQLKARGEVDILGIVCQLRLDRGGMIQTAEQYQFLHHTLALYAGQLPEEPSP
C1s block = human complement C1s inhibition; P09871; purified C1s, fluorogenic AMC substrate, pooled mixtures; mean inhibition % of two 10-compound mixtures (stronger effect = higher value), % at 5 µM (by protocol); hit rate 0.16% among 62,000;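 active means inhibition above 20% in each of the two 10-compound mixture wells holding the compound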;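 further: 0% = enzyme wells lacking compound mixture and 100% = no-enzyme blank wells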
FXIIa mix inh = inhibitors of human coagulation factor XIIa, pooled mixtures | hit rate 0.2% among 62,000 | purified FXIIa, fluorogenic substrate | P00748 | AID 684 | inhibition, % at 5 µM;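 further: 0% = enzyme without compound and 100% = no enzyme blank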
FXIa mix inh = factor XIa (human) inhibition, mixture screen. purified FXIa, fluorogenic substrate, pooled mixtures. inhibition, % at 5 µM. hit rate 0.19% among 62,000. AID 680;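 further: each value is inhibition by a whole ten-compound pool holding the compound; 0% = enzyme with no mixture and 100% = wells lacking enzyme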
BAP1 inh conf = confirmation of human BAP1 enzyme inhibitors | shares compounds with BAP1 block | purified BAP1, Ub-ethyl ester hydrolysis, HPLC; stronger effect = lower value | % of control activity, % at 20 µM | hit rate 8% among 310 | AID 753;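 active means percent of control activity at or below 60%; inconclusive means HPLC trace unusable from injection failure or solvent front hiding peaks; inactive means the rest, plus ubiquitin peak ratio over a set limit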
* = called active by the depositor; i = inactive; ? = inconclusive; . = no result given; + = active, no number. Unless noted, no stated cut-off is given here; in the data, active means inhibition above about 20% (passing the limit was not always enough); inactive means the rest.

SMILES | BAP1 block | CatG inh | HePTP inhibitor | C1s block | FXIIa mix inh | FXIa mix inh | BAP1 inh conf
O=c1oc(-c2cc3ccccc3o2)nc2sc3c(c12)CCCC3 | + | -3.4 | 11.6 | -40.1 | 1.0 | 4.0 | 65.9
O=C(COC(=O)c1ccccc1NC(=O)c1ccccc1)c1ccc(Br)cc1 | . | . | 12.7 | . | . | . | .
Clc1ccc(C2Nc3ccccc3-n3cccc32)cc1 (stereo not drawn) | + | -15.6 | 14.0 | -7.1 | 9.6 | 1.8 | 93.0
COC(=O)c1ccc(NC(=O)CSc2nnc(COc3ccc4c(c3)CCCC4)o2)cc1 | + | 8.8 | 2.9 | 1.8 | -2.1 | 0.0 | 81.7
N#Cc1c(NC(=O)CSc2nnnn2C2CCCCC2)sc2c1CCCC2 | + | 2.1 | 11.2 | 2.5 | 7.6 | 6.8 | 61.7
CCN(CC)C(=O)CSc1nc2ccc([N+](=O)[O-])cc2s1 | . | . | -2.2 | . | . | . | .
NC(=O)C1CCN(S(=O)(=O)c2ccc(Cl)cc2)CC1 | . | . | 0.5 | . | . | . | .
CCOc1ccc(NC(=O)c2c(NC(=O)CC)sc3c2CCC(C)C3)cc1 (stereo not drawn) | . | . | 12.5 | . | . | . | .
COCCn1nnnc1C(c1cc2ccc(C)cc2[nH]c1=O)N(Cc1ccco1)Cc1cccs1 (stereo not drawn) | + | 10.0 | 5.0 | -4.2 | 2.8 | -2.7 | 125.9
COc1cc(/C=C2\N=C(c3ccccc3)OC2=O)cc(Br)c1OCc1c(C)no[n+]1[O-] | . | . | 3.6 | . | . | . | .
O=C(COc1ccc(Cl)cc1)Nc1nnc(-c2ccc3c(c2)CCCC3)o1 | + | 9.1 | -6.9 | 10.0 | -1.4 | 3.6 | i
COc1ccc(-c2nc(SCC(=O)c3ccccc3)n[nH]2)cc1 | . | . | -4.4 | . | . | . | .
CC(=O)NC1=NN(C(C)=O)C(c2ccc(Br)cc2)S1 (stereo not drawn) | . | . | 3.6 | . | . | . | .
O=C1NC(=O)N(c2ccccc2)C(=O)/C1=C/c1ccc(-c2ccccc2C(=O)O)o1 | . | . | -7.2 | . | . | . | .
O=C(Nc1nc2ccc(Cl)cc2s1)c1ccc(Br)o1 | + | 6.5 | 2.7 | -4.1 | 3.6 | 4.6 | 80.8
COc1ccc(OC)c(NC(=O)c2cnccn2)c1 | . | . | -10.2 | . | . | . | .
Cc1cc(C)cc(N2C(=O)NC(=O)/C(=C\c3ccc(I)o3)C2=O)c1 | . | . | 25.4 | . | . | . | .
O=C(/C=C/c1ccccc1)N1CCN(Cc2ccc3c(c2)OCO3)CC1 | . | . | 3.7 | . | . | . | .
COc1ccc(C2/C(=C(\O)c3ccc(Cl)cc3)C(=O)C(=O)N2CCCCCC(=O)O)cc1 (stereo not drawn) | . | . | 7.4 | . | . | . | .
CCCCc1ccc(Nc2nc(CCC)cc(=O)[nH]2)cc1 | + | 8.1 | 9.1 | -16.6 | -23.0 | 2.9 | 87.6
COc1ccc(/C=N/NC(=O)c2cccc([N+](=O)[O-])c2)cc1Br | . | . | -5.9 | . | . | . | .
Cc1ccc(C(=O)/C=C/c2ccc(-c3cccc(Cl)c3)o2)cc1 | . | . | 9.5 | . | . | . | .
Cc1c(N2C(=O)c3ccc4c5c(ccc(c35)C2=O)CC4)c(=O)n(-c2ccccc2)n1C | + | 1.5 | . | -100.1 | 6.5 | -27.1 | 65.1
CC(=O)N1CCN(c2ccccc2NC(=O)COc2cc(C)ccc2C(C)C)CC1 | + | 3.7 | 5.7 | -7.9 | 13.4 | 5.1 | ?
COc1ccc(C2C(C(C)=O)=C(C)N=c3s/c(=C\c4ccco4)c(=O)n32)c(OC)c1 (stereo not drawn) | + | 8.9 | 5.7 | 14.1 | 0.6 | 12.0 | 76.3
SMILES | BAP1 block | CatG inh | HePTP inhibitor | C1s block | FXIIa mix inh | FXIa mix inh | BAP1 inh conf
CCOC(=O)C1CCN(S(=O)(=O)c2ccc3c4c(cccc24)C(=O)N3)CC1 | + | 4.5 | 4.3 | -31.5 | -0.7 | -24.9 | 120.4
Cc1cccc(-c2cc3nc4c(c(N5CCOCC5)n3n2)CCCC4)c1 | + | 8.4 | 9.3 | 2.5 | 7.8 | 5.7 | 118.1
COC(=O)c1ccccc1NC(=O)c1sc(N)nc1C | i | 5.9 | 2.0 | 0.2 | 2.7 | -1.2 | .
CCCn1c2c(c(O)c(C(=O)Nc3nccs3)c1=O)CCCC2 | i | -2.7 | -3.7 | -11.5 | 5.8 | 2.8 | .
CCCCCCc1nnc(NC(=O)C(C)(C)C)s1 | . | . | 5.7 | . | . | . | .
Cc1ccc(/C=C2/SC(=S)N(CCC(=O)O)C2=O)o1 | . | . | -2.0 | . | . | . | .
CCCC1C2CN(C(C)C)CC=C2C(C#N)=C(N)C1(C#N)C#N (stereo not drawn) | + | -4.0 | -1.4 | -22.5 | 5.8 | 0.9 | 94.4
CCCn1c2c(c(O)c(C(=O)Nc3ncccc3C)c1=O)CCCC2 | + | 9.7 | 10.0 | 13.9 | -26.0 | 7.8 | 96.7
COc1ccc(-c2nn(C)c(=O)c3ccccc23)cc1NC(=O)Cn1nc(C)c2ccccc2c1=O | + | -27.6 | -5.5 | -97.6 | 13.9 | -22.6 | 113.2
CCOC(=O)c1nc(NC(=O)c2cc3ccccc3o2)sc1C | . | . | 7.4 | . | . | . | .
Cn1c(C(=O)N2CCCc3ccccc32)cc2c(=O)n3ccccc3nc21 | + | 7.8 | 2.8 | 8.8 | 2.8 | 10.2 | 109.8
CCOC(=O)N1CCN(c2ncnc3c2cnn3-c2ccc(OC)cc2)CC1 | i | . | 6.1 | . | . | . | 99.3
CC(C)Cn1c2c(c(O)c(C(=O)Nc3nccs3)c1=O)CCCC2 | + | 2.7 | -2.2 | -4.0 | 6.6 | 9.6 | 114.9
Cc1nc(N)nc(-c2ccccc2O)n1 | . | . | 5.0 | . | . | . | .
c1ccc(-c2cc(N3CCOCC3)nc(-c3ccccc3)n2)cc1 | i | -2.0 | 4.0 | -10.6 | 3.3 | 7.0 | .
O=C(CN(Cc1ccccc1)S(=O)(=O)c1ccc2c(c1)OCCO2)Nc1ccc2c(c1)OCCO2 | + | 10.8 | 2.7 | 17.6 | 2.7 | 6.5 | 143.7
Cn1cc(/C=N/n2cnc3scc(-c4ccccc4)c3c2=O)c2ccccc21 | + | -1.0 | 5.1 | -0.3 | 2.8 | 11.9 | 91.1
COC(=O)c1ccccc1NC(=O)c1sc(=S)n(C)c1N | + | 1.1 | -3.0 | 2.7 | 5.5 | 5.2 | 50.6*
O=c1/c(=C\c2cccc(OS(=O)(=O)c3cccc([N+](=O)[O-])c3)c2)sc2nc3ccccc3n12 | . | . | -8.8 | . | . | . | .
CSc1nc(-c2ccccc2O)nc(-c2ccccc2O)n1 | + | 38.9 | -1.8 | 34.7 | -19.8 | 4.6 | i
O=C(CSc1nnnn1C1CCCCC1)Nc1nc2c(s1)CCCC2 | i | -6.6 | 1.3 | -35.3 | 9.2 | -3.9 | .
CSC1=C(C#N)C2(CCCC2)C(C#N)=C(N)N1 | + | 10.4 | 1.7 | 13.7 | -1.6 | 6.3 | 77.0
Cc1ccc2c(SCC(=O)NCc3ccco3)nc(-c3ccc(F)cc3)nc2c1 | + | -18.1 | -3.8 | -9.4 | 2.5 | 2.5 | 61.1
COc1ccc(N(CC(=O)Nc2ccc(F)c(Cl)c2)S(=O)(=O)c2c(C)noc2C)cc1 | + | 2.0 | 8.0 | 2.4 | 6.3 | 9.3 | 152.9
CCOC(=O)c1c(NC(=O)c2ccc(-n3cnnn3)cc2)sc2c1CCCC2 | + | 7.8 | 5.7 | -4.9 | 2.4 | 7.4 | 120.8
Cc1ccc2nc(/N=C(/N)NC(=O)Cc3ccc(Cl)cc3)nc(C)c2c1 | . | . | 8.7 | . | . | . | .
CCC(=O)Nc1cc(-c2nn(C)c(=O)c3ccccc23)ccc1OC | i | -1.4 | -6.6 | -1.7 | 0.3 | 8.2 | .

Source: PubChem BioAssay
